HP1b chromo inh: HTS for Inhibitors of HP1-beta Chromodomain Interactions with Methylated Histone Tails | Chromobox protein homolog 1 (Homo sapiens), P83916 | AlphaScreen HP1-beta / biotin-H3K9me3 peptide binding | Potency, µM (highest dose often 114 µM), without a hit: top-dose activity change, negative = inhibition, most hits filed as inhibitors | actives 0.56% (n = 390,000); note: nearly all actives have a fitted effect of over 70% in size
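Compound inhibition of the preformed complex between 50 nM HP1-beta and 50 nM biotinylated H3K9me3 peptide was read by AlphaScreen. Buffer was PBS pH 7.4 with 0.01% Tween-20. Incubations ran 30 min at room temperature, with 10 ug/mL donor/acceptor beads.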
JMJD2A Tudor inh: qHTS Assay for Inhibitors of JMJD2A-Tudor Domain; Lysine-specific demethylase 4A (Homo sapiens), O75164; AlphaScreen JMJD2A-Tudor / H3K4me3 peptide binding; Potency, µM (highest dose often 114 µM), without a hit: top-dose activity change, negative = inhibition, actives largely listed as inhibitors; actives 4.4% (n = 390,000); AID 504339, 2011; note: % is set by controls: 0 for no effect and ±100 for the full control effect; nearly all actives have a fitted effect of over 50% in size
G9a block: qHTS Assay for Inhibitors of Histone Lysine Methyltransferase G9a; Histone-lysine N-methyltransferase EHMT2 (Homo sapiens), Q96KQ7; G9a H3K9 monomethylation, AlphaScreen, 2 h; Potency, µM (top dose mostly 102 µM), without a hit: at the top dose activity, negative = inhibition, usual class: inhibitors; actives 8.8% (n = 350,000); note: % is set by controls: 0 for no effect and ±100 for the full control effect; nearly all actives have a fitted effect of over 75% in size
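Step 1: enzyme (final 20 nM) with compound, 15 min RT. Step 2: substrate peptide 500 nM and SAM 20 uM, 2 h RT. Step 3: anti-H3K9me1 antibody and AlphaScreen beads, 10 min, then plate read.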
BAZ2B inh: qHTS Assay for Inhibitors of BAZ2B | AlphaScreen BAZ2B-H3K14Ac peptide displacement | Potency, µM (series often up to 114 µM), for inactives: at the top dose activity change, negative = inhibition, actives largely listed as inhibitors | actives 4.4% (n = 360,000) | AID 504333, 2011; note: % is set by controls: 0 for no effect and ±100 for the full control effect; nearly all actives have a fitted effect of over 60% in size
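AlphaScreen displacement of biotin-H3(5-23)K14Ac peptide (50 nM final) from BAZ2B (50 nM final) in PBS pH 7.4, 0.01% Tween-20; complex preformed 30 min RT, then compounds (top 110 uM) 30 min RT, beads 20 min dark.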
PLK1 PBD block: qHTS for Inhibitors of PLK1-PDB (polo-like kinase 1 - polo-box domain): Primary Screen. AID 720504, 2013. Serine/threonine-protein kinase PLK1 (Homo sapiens), P53350. Plk1 PBD binding of FITC phosphopeptide, fluorescence polarization. actives 2.8% (n = 360,000). Potency, µM, inactives show max response, negative = inhibition, usual class: inhibitors; note: series mostly up to about 57 µM; % is set by controls: 0 for no effect and ±100 for the full control effect; nearly all actives have a fitted effect of over 65% in size
Target sequence (P53350 whole entry, looked up, the tested form may be a part): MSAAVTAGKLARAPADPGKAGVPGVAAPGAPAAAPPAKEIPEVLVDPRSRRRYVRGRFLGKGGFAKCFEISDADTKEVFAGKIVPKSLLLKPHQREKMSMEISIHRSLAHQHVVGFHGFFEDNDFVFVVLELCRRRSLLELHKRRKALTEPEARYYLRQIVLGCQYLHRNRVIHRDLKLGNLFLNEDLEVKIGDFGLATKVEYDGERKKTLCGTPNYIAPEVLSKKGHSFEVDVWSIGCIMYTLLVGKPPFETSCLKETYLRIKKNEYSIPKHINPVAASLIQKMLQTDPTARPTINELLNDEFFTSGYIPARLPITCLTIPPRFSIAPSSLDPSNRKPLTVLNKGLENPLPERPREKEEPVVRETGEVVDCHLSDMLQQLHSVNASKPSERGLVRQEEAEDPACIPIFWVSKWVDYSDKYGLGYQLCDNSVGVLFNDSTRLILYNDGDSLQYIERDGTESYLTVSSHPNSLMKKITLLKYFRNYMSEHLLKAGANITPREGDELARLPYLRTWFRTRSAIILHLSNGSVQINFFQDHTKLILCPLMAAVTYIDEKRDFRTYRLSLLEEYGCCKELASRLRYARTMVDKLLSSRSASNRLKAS
Sfp inh: qHTS Assay for Inhibitors of Bacillus subtilis Sfp phosphopantetheinyl transferase (PPTase); Biochemical Sfp PPTase activity, qHTS; Potency, µM, inactives show largest response in the series, negative = inhibition, most hits filed as inhibitors; actives 3.5% (n = 310,000); AID 1490, 2009;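 note: the enzyme is Sfp with the accession as filed and its product quenches rhodamine fluorescence; 0% = enzyme reaction without inhibitor and -100% = no enzyme wells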
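Reaction rates are the 30-min fluorescence difference (ex 525, em 598 nm) in wells containing 15 nM Sfp, 5 uM rhodamine-CoA and 12.5 uM BHQ-2-YbbR at pH 7.6 with 10 mM MgCl2.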
* marks the source's active call; other numbers are inactive results; ? = inconclusive; . = not tested or not shown; [ ] = dose if it differs, or a comment. In the library only some 12% were active in any assay of this set; here they are far more common. Calls come from the whole dose curve; as a rule, active = well fitted curve in the direction sought with a large enough effect; inconclusive = small, poorly fitted or top-dose-only effect, or another doubt; inactive = no such curve, though single readings can be large; an effect the other way counts as inactive or inconclusive. Potency is the fitted concentration of half-maximal effect.

SMILES | HP1b chromo inh | JMJD2A Tudor inh | G9a block | BAZ2B inh | PLK1 PBD block | Sfp inh
COc1ccc(-c2cc3ccc(OC(C)C(=O)O)cc3oc2=O)cc1 (centres undefined) | 39% | -12% | . | 4% | -6% | 3%
Cc1ccc(CNC(=O)C(=O)NCCC2=CCCCC2)cc1 | 38% | -12% | -12%[59 µM] | -2% | 4% | 22%
O=C1CSC(=S)N1/N=C/c1cccc(C(F)(F)F)c1 | -9% | ? | ? | -14% | -20% | 7%
CCOC(c1cc(OC)cc([N+](=O)[O-])c1OC)C(C)C(OC)[C@@H](C)/C=C/CC(=O)OC (some centres undefined) | . | . | . | . | . | 3%
COc1ccc(NC(=O)CCCC(=O)O)cc1Cl | 13% | -9% | -4% | -7% | -8% | 18%
Cc1cc(NS(=O)(=O)c2ccc(NC(=O)COc3c(C)ccc(C)c3C)cc2)nc(C)n1 | 46% | -4% | ? | -9% | . | .
S=c1[nH]nc(-c2cccs2)n1/N=C/c1cn(-c2ccccc2)nc1-c1ccccc1 | ? | ? | 12%[59 µM] | ? | -17% | -1%
O=C(COc1ccc(Cl)cc1)Nc1nnc(C2=COCCO2)o1 | 18% | 3.5µM* | 7% | 20µM* | -15% | 2%
C/C(=N\Nc1ccc(F)cc1)c1ccc(N2CCOCC2)c(F)c1 | 32% | -25% | 28µM* | -19% | ? | -6%
COc1cc(C(=O)NNC(=O)c2cc(S(=O)(=O)N(C)C)ccc2N2CCCC2)cc(OC)c1OC | 26% | -12% | 4%[59 µM] | 11% | -12% | .
OCCN1CCN(CC(O)COc2ccc(Cl)cc2)CC1 (centres undefined) | 16% | -24% | 50µM* | ? | 1% | 8%
COCCCN=C1NN=C(c2cc(C)n(-c3ccccc3)c2C)CS1 | -7% | -36% | 71µM* | ? | -13% | -21%
COc1cc(OC)cc(C(=O)N2CCCC(Nc3ccc(F)cc3)C2)c1 (centres undefined) | 20% | -15% | . | -11% | 0% | 1%
C=CCNC(=O)CSc1ccc(Cl)cc1 | 47% | -17% | 7%[12.7 µM] | -1% | -8% | 16%
CC(C)CC1Nc2ncnc(N3CCN(c4ccccn4)CC3)c2N(Cc2ccc(Br)cc2)C1=O (centres undefined) | 35% | -35% | ? | -35% | 1% | .
COCCN1C2=C(C(=O)CC(C)(C)C2)C(c2ccc(OC)c(OC)c2)C2=C1CC(C)(C)CC2=O | 24% | 3% | 40% | 1% | -9% | 13%
CCOC(=O)c1c(-c2cccs2)csc1NC(=O)c1ccco1 | 28% | -2% | -17%[59 µM] | 0% | -11% | 10%
CN1CCN(NS(=O)(=O)c2ccc(Cl)s2)CC1 | 19% | -12% | 1.6µM* | 8% | 8.4µM* | -11%
CCCN1CCc2nc(SCC(=O)Nc3ccc(C)c(Cl)c3)[nH]c(=O)c2C1 | 4% | -34% | -3%[59 µM] | -6% | -24% | 0%
COc1ccc(NS(=O)(=O)c2cccc(C(=O)NNC(=O)c3ccc(=O)[nH]c3)c2)cc1 | 13% | -21% | -9%[59 µM] | -3% | -10% | .
Oc1ccc(Nc2nc(-c3ccc(O)cc3)cs2)cc1 | ? | ? | ? | 28µM* | -13% | 6%
CC(=O)OCC1OC(C#Cc2ccccc2)C=CC1OC(C)=O (centres undefined) | . | . | . | . | . | -13%
CCCCNC(=S)NCc1ccc2[nH]c3c(c2c1)CCCC3 | ? | 40µM* | ? | . | -8% | -5%
O=C(C1CCN(Cc2ccc(Cl)cc2)CC1)N1CCN(C(c2ccccc2)c2ccccc2)CC1 | ? | ? | 20µM* | 79µM* | -5% | 45µM*
O=C(NC(=S)Nc1ccccc1N1CCCC1)c1ccco1 | ? | ? | . | 40µM* | ? | 32µM*
SMILES | HP1b chromo inh | JMJD2A Tudor inh | G9a block | BAZ2B inh | PLK1 PBD block | Sfp inh
Cc1ccc(/C(O)=C2\C(=O)C(=O)N(C)C2c2ccc(Br)cc2)cc1 (centres undefined) | 10% | -20% | ? | 3% | -3% | 11%
CN1C(=O)N(CC(=O)Nc2cccc(S(=O)(=O)N(C)c3ccccc3)c2)C(=O)C12CCCCC2 | 3% | -28% | 56µM* | 5% | -6% | .
COc1ccc(CNC(=O)c2c(Nc3ccc(OC)cc3OC)sc(C(=O)c3ccc(Cl)cc3)c2N)cc1 | -28% | ? | -30%[59 µM] | ? | . | .
O=C(Nc1ccccc1N1CCOCC1)c1cc(-c2ccco2)nc2ccccc12 | ? | ? | ? | 50µM* | -12% | -16%
Cc1ccc(CNC(=O)CCn2cc(-c3ccc(C)cc3)nc2-c2ccncc2)cc1 | -4% | -26% | 45µM* | ? | -6% | -4%
COc1ccc(C(=O)COC(=O)c2cc(-c3ccccc3)nc3c(C)cccc23)cc1 | 34% | 6% | 36%[59 µM] | 13% | . | .
N#C/C(=C\c1cccs1)C(=O)c1ccccc1Cl | 30% | -15% | 40µM* | ? | 1.5µM* | 28µM*
COc1cc2c(cc1OC)CN(c1ccc(F)cc1[N+](=O)[O-])CC2 | ? | 50µM* | 35µM* | 40µM* | -16% | 25µM*
N#Cc1ccccc1NC(=O)CN1C(=O)NC(Cc2c[nH]c3ccccc23)C1=O (centres undefined) | 25% | -10% | 10µM* | -3% | 4% | .
O=[N+]([O-])c1ccc(C=NNc2ccc(S(=O)(=O)O)cc2)cc1 | 2%[57 µM] | 79µM* | . | . | -6% | .
COc1ccc(NC2CCCN(C(=O)C3(C)CCCCC3)C2)cc1 (centres undefined) | -13% | -35% | . | 32µM* | -2% | 10%
COCCCNC(=O)c1c(-c2ccccc2)c(-c2ccccc2)nn(C)c1=O | 13% | -11% | ? | -4% | . | .
CC(C)=NNc1cc([N+](=O)[O-])cc2c1C(=O)N(C)S2=O (centres undefined) | 40% | -4% | 45µM* | -16% | 2% | 16µM*
Cc1cccc(OCC(=O)NC2CCCCCC2)c1C | 31% | -5% | . | 2% | -13% | 18%
Cc1ccc(C(=O)N2CCC(Cc3ccccc3)CC2)cc1S(=O)(=O)N1CCOCC1 | 17% | -17% | 21% | 7% | -7% | .
COc1ccc(C(c2oc(CO)cc(=O)c2O)c2oc(CO)cc(=O)c2O)cc1OC | 43% | ? | 20µM* | 50µM* | 4% | -33%
CSCc1ccc(C(=O)N2CCC(CCC(=O)N(C)Cc3ccccc3)CC2)o1 | 40% | -14% | 26% | 3% | -14% | 50µM*

Screening data from PubChem BioAssay.
